Laboratory results as given in ChEMBL document CHEMBL2218924, “A broad activity screen in support of a chemogenomic map for kinase signalling research and drug discovery” (Biochem J, 2013).

Biological target: Ribosomal protein S6 kinase alpha-2 (Homo sapiens) (UniProt Q15349)
Settings: at 10 µM

Ribosomal protein S6 kinase alpha-2 (Homo sapiens), sequence (Q15349 whole entry): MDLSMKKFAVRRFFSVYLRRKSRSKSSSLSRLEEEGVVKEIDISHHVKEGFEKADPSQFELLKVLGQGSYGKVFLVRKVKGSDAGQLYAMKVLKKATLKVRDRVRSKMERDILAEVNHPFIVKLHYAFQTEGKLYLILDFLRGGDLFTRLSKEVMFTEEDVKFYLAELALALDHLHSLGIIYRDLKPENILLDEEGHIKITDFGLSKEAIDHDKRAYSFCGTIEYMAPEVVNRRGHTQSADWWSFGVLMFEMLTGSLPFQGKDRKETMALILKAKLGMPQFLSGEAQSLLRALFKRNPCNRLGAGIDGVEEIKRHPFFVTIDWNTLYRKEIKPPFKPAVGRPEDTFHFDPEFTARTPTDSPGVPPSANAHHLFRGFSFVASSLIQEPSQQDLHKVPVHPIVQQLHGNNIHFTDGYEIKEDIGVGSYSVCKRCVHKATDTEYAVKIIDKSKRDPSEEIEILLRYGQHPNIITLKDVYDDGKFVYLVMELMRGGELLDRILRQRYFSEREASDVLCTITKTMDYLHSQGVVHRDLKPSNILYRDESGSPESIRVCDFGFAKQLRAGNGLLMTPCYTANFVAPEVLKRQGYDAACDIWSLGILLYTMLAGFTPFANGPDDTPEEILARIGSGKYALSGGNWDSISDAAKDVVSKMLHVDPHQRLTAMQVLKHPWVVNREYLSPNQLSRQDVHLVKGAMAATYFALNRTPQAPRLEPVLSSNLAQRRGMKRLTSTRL

| SMILES | residual activity [%] |
| --- | --- |
| Nc1cccc(-c2cc3c(Oc4cccc(O)c4)ncnc3[nH]2)c1 | 27 |
| Cc1cccc(-c2[nH]c(C(C)(C)C)nc2-c2ccc3c(c2)OCO3)n1 | 97 |
| COc1cc2ncnc(Nc3ccc(NC(=O)c4ccccc4)cc3)c2cc1OC | 69 |
| Cn1nc2c3c(cccc31)C(=O)c1ccccc1-2 | 63 |
| N#Cc1cnc2cnc(NCc3cccnc3)cc2c1Nc1ccc(F)c(Cl)c1 | 0 |
| c1ccc2c(-c3ccncc3)c[nH]c2c1 | 48 |
| O=C(Nc1cccc(Nc2nccc(Nc3cccc(C(F)(F)F)c3)n2)c1)C1CC1 | 62 |
| CC(C)n1cnc2c(NCc3ccccc3)nc(NCCCO)nc21 | 72 |
| COc1cc2ncnc(Nc3ccc(Oc4ccccc4)cc3)c2cc1OC | 73 |
| O=C(O)c1ccc2c3c1cccc3c(=O)n1c3ccccc3nc21 | 55 |
| Cn1cnc2cc3c(Nc4cccc(Br)c4)ncnc3cc21 | 70 |
| O=C1Nc2ccc(Br)cc2/C1=C\c1cc2c([nH]1)CCCC2 | 76 |
| c1ccc(-c2n[nH]cc2-c2ccnc3ccccc23)nc1 | 95 |
| CC(=O)c1ccc(N2CCOCC2)cc1O | 107 |
| N#CCCc1ccc2c(c1)-c1[nH]c3ccc([N+](=O)[O-])cc3c1CC(=O)N2 | 1 |
| Cc1ccc(S(=O)(=O)/C=C/C#N)cc1 | 109 |

| SMILES | residual activity [%] |
| --- | --- |
| O=C1NC(=O)c2cc(Nc3ccc(F)cc3)c(Nc3ccc(F)cc3)cc21 | 78 |
| C[C@@H](N)[C@H]1CC[C@H](C(=O)Nc2ccncc2)CC1 | 11 |
| CCN(CC)C(=O)c1ccc(Nc2nc(OCC3CCCCC3)c3nc[nH]c3n2)cc1 | 2 |
| Cn1cc(/C=C2\C(=O)Nc3ccc(S(N)(=O)=O)cc32)c2ccccc21 | 0 |
| O=C1Nc2ccccc2/C1=C1/Nc2ccccc2/C1=N\OCCC(O)CO (configuration not stated) | 2 |
| c1ccc(-c2n[nH]c3c2oc2ccccc23)cc1 | 64 |
| NC(=O)c1ccc2[nH]c(-c3ccc(Oc4ccc(Cl)cc4)cc3)nc2c1 | 5 |
| Cc1cc(Nc2nc(-c3ccccc3)nc3ccccc23)n[nH]1 | 6 |
| Cc1cc2ncc(-c3ccccc3)nc2cc1C | 101 |
| Cc1nc2cc3nc(-c4cccs4)cnc3cc2n1C | 83 |
| CO[C@H]1[C@@H](OC)C[C@H](C)[C@@H](OC)C2=CC(=O)C=C(NC(=O)/C(C)=C/C=C/[C@H](OC)[C@@H](OC(N)=O)/C(C)=C/[C@@H]1C)C2=O | 104 |
| Oc1ccc(-c2nc(-c3ccc(F)cc3)c(-c3ccncc3)[nH]2)cc1 | 68 |
| COc1cc2ncc(-c3ccccc3)nc2cc1OC | 68 |
| COc1cc2ncnc(N3CCN(C(=O)Nc4ccc(Oc5ccccc5)cc4)CC3)c2cc1OC | 71 |
| O=C1NC(=O)/C(=C\c2ccc3nccnc3c2)S1 | 78 |
| Oc1ccc(Nc2nc(-c3ccc(Cl)cc3)cs2)cc1 | 80 |
